How the values were obtained:
[1] = target: Serine/threonine-protein kinase MRCK alpha (Homo sapiens) (UniProt Q5VT25); settings: at 0.1 µM
[2] = target: Serine/threonine-protein kinase MRCK alpha (Homo sapiens) (UniProt Q5VT25); settings: at 1 µM
[3] = target: Serine/threonine-protein kinase MRCK beta (Homo sapiens) (UniProt Q9Y5S2); settings: at 0.1 µM
[4] = target: Serine/threonine-protein kinase MRCK beta (Homo sapiens) (UniProt Q9Y5S2); settings: at 1 µM
[5] = target: Ribosomal protein S6 kinase alpha-5 (Homo sapiens) (UniProt O75582); settings: at 0.1 µM
[6] = target: Ribosomal protein S6 kinase alpha-5 (Homo sapiens) (UniProt O75582); settings: at 1 µM
[7] = target: Ribosomal protein S6 kinase alpha-4 (Homo sapiens) (UniProt O75676); settings: at 0.1 µM
[8] = target: Ribosomal protein S6 kinase alpha-4 (Homo sapiens) (UniProt O75676); settings: at 1 µM
[9] = target: Ribosomal protein S6 kinase beta-1 (Homo sapiens) (UniProt P23443); settings: at 0.1 µM
[10] = target: Ribosomal protein S6 kinase beta-1 (Homo sapiens) (UniProt P23443); settings: at 1 µM
[11] = target: T1, 3-phosphoinositide-dependent protein kinase 1 (Homo sapiens) (UniProt O15530); settings: at 0.1 µM;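 further: values are mean inhibition of PDK1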
T1 sequence (whole entry): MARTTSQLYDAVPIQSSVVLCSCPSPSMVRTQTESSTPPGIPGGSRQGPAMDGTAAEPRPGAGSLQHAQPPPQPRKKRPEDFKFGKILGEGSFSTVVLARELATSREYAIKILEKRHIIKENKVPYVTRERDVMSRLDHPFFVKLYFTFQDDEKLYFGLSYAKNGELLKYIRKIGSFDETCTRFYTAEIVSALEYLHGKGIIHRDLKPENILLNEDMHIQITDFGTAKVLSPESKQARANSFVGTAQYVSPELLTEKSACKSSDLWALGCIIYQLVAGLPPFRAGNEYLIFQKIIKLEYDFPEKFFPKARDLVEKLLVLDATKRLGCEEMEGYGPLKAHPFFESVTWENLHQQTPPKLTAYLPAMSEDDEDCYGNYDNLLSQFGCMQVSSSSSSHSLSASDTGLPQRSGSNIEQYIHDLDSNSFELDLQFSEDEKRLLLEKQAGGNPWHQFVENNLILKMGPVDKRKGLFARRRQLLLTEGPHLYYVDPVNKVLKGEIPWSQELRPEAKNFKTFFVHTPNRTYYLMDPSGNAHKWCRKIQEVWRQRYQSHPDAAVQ

[12] = target: cAMP-dependent protein kinase catalytic subunit alpha (Homo sapiens) (UniProt P17612); settings: at 0.1 µM
[13] = target: cAMP-dependent protein kinase catalytic subunit alpha (Homo sapiens) (UniProt P17612); settings: at 1 µM
[14] = target: Protein kinase C alpha type (Homo sapiens) (UniProt P17252); settings: at 0.1 µM
[15] = target: Protein kinase C alpha type (Homo sapiens) (UniProt P17252); settings: at 1 µM
[16] = target: Protein kinase C beta type (Homo sapiens) (UniProt P05771); settings: at 0.1 µM
[17] = target: Protein kinase C beta type (Homo sapiens) (UniProt P05771); settings: at 1 µM
[18] = target: Protein kinase C eta type (Homo sapiens) (UniProt P24723); settings: at 0.1 µM
[19] = target: Protein kinase C eta type (Homo sapiens) (UniProt P24723); settings: at 1 µM
[20] = target: Protein kinase C gamma type (Homo sapiens) (UniProt P05129); settings: at 0.1 µM;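 further: values are mean percent inhibition of PKC gamma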

Ribosomal protein S6 kinase beta-1 (Homo sapiens), sequence (P23443 whole entry, looked up): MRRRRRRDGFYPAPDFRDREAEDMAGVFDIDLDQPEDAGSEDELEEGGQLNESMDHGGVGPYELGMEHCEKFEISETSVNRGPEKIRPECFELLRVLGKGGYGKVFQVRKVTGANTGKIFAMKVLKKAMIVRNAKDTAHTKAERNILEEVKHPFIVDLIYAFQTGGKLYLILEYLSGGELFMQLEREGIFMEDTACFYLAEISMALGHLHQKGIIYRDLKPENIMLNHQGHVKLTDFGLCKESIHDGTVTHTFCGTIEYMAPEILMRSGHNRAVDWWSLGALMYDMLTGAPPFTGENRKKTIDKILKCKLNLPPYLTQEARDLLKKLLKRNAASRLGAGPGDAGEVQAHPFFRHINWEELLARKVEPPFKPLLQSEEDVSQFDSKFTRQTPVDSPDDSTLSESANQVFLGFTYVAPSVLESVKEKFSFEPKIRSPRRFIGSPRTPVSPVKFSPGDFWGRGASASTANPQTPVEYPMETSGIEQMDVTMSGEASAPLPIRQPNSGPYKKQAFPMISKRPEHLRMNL
Ribosomal protein S6 kinase alpha-5 (Homo sapiens), sequence (O75582 whole entry, looked up): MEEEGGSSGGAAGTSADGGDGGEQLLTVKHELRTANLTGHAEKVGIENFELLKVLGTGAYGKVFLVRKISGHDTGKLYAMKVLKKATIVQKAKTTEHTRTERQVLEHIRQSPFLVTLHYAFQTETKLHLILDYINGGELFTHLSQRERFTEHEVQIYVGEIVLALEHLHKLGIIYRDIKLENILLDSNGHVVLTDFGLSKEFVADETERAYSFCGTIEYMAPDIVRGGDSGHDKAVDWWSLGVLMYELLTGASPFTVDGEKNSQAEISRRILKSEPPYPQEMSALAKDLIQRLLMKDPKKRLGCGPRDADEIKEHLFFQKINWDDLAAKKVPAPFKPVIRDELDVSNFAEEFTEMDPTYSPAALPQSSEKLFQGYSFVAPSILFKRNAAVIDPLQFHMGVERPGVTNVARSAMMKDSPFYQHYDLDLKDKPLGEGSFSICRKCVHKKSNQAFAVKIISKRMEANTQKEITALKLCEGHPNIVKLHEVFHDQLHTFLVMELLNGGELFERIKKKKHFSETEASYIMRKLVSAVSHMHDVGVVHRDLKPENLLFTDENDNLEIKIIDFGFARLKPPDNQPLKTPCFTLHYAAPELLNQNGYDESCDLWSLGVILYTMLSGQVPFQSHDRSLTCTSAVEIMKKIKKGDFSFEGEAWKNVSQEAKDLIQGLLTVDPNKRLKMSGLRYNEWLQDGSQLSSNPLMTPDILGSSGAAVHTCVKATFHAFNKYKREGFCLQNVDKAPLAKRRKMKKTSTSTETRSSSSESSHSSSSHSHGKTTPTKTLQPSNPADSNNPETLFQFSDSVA
Protein kinase C beta type (Homo sapiens), sequence (P05771 2-671 limits assumed): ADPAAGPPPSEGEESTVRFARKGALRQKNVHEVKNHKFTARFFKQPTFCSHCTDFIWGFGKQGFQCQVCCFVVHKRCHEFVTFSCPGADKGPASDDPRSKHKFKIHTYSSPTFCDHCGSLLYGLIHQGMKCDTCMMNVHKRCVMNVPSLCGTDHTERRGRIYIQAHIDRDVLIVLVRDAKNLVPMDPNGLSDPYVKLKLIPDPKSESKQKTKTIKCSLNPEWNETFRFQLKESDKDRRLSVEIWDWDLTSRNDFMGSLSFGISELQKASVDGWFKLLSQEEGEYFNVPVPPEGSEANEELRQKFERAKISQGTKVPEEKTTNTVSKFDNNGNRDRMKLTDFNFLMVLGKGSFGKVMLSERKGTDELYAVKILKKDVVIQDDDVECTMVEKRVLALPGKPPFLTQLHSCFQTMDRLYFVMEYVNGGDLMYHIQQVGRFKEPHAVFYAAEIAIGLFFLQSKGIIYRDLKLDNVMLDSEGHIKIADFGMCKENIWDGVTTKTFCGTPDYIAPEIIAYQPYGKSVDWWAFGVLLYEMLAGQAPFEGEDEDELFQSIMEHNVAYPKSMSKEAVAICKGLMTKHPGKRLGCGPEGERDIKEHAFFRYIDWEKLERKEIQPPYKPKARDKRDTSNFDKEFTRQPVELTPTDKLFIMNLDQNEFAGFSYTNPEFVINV
Serine/threonine-protein kinase MRCK alpha (Homo sapiens), sequence (Q5VT25 whole entry): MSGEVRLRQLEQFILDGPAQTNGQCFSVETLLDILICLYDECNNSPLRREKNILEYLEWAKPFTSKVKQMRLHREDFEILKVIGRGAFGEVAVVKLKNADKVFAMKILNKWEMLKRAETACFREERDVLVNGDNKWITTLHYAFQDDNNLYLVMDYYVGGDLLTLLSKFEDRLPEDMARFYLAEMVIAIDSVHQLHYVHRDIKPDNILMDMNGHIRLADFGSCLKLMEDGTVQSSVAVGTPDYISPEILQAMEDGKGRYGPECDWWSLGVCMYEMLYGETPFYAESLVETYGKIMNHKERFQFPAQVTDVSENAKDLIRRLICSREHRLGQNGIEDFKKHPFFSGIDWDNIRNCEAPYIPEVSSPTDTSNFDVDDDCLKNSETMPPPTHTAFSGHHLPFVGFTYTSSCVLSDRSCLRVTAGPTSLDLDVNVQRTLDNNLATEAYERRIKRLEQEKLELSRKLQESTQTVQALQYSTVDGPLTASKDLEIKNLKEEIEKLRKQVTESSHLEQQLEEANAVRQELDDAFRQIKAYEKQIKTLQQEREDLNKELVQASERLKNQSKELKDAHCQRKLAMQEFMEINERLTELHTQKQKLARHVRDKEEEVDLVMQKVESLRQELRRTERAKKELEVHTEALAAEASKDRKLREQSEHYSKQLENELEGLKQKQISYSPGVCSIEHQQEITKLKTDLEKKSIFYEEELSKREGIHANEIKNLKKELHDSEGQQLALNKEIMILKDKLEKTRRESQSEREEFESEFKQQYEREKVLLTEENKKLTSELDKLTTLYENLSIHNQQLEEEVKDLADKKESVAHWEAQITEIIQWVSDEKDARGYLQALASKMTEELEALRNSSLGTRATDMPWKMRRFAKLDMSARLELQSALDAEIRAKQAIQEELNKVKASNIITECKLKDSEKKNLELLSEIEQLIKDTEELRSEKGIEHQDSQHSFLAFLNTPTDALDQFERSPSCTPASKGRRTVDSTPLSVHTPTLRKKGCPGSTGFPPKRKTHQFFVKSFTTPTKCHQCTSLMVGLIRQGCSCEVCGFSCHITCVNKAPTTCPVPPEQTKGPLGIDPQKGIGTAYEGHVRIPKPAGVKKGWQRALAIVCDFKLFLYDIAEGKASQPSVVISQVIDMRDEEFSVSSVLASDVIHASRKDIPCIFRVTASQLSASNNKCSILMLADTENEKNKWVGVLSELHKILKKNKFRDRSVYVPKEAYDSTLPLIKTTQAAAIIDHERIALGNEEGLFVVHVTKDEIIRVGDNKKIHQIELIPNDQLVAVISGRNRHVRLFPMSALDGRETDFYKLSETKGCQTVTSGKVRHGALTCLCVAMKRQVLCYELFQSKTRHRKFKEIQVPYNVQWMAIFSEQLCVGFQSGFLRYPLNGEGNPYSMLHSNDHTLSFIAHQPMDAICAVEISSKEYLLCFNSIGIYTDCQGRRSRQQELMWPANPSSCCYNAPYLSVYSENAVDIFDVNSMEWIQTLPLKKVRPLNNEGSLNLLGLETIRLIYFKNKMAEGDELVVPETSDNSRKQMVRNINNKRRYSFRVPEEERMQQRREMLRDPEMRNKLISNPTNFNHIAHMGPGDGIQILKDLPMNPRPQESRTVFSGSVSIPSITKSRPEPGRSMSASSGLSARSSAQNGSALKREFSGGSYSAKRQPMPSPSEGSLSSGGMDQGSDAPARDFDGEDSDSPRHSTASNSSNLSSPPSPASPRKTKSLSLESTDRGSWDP

Row | Structure (SMILES) | inhibition [1] [%] | inhibition [2] [%] | inhibition [3] [%] | inhibition [4] [%] | inhibition [5] [%] | inhibition [6] [%] | inhibition [7] [%] | inhibition [8] [%] | inhibition [9] [%] | inhibition [10] [%] | inhibition [11] [%] | inhibition [12] [%] | inhibition [13] [%] | inhibition [14] [%] | inhibition [15] [%] | inhibition [16] [%] | inhibition [17] [%] | inhibition [18] [%] | inhibition [19] [%] | inhibition [20] [%]
1 | Cc1nnc(-c2ccc(C)c(-c3ccc(C(=O)Nc4cccc(C#N)c4)cc3)c2)o1 | 0.21 | 2.76 | -0.92 | -0.91 | 1.21 | 1.62 | 0.19 | 2.28 | 1.45 | 1.91 | 0.99 | 2.18 | 1.76 | 0.5 | 0.89 | -0.92 | 2.05 | 0.8 | 3.76 | 1.49
2 | COc1cccc(-n2ncc3c(N/N=C/c4cccc(F)c4)ncnc32)c1 | 0.1 | -0.68 | 1.2 | 0.38 | 0.41 | -0.25 | 2.4 | 2.89 | 0.65 | 2.01 | 1.33 | -1.81 | -1.91 | -3.02 | -2.41 | 0.85 | 1.36 | 0.06 | 3.37 | 2.4
3 | Nc1nc(-c2ccc3c(c2)C(=Cc2cc(Br)c(O)c(Br)c2)C(=O)N3)cs1 | -0.3 | -1.5 | 0.42 | 0.83 | -1.16 | 0.13 | -1.47 | -0.48 | -1.65 | 1.12 | -1.98 | -0.95 | -0.7 | -0.01 | 1.51 | 0.67 | 0.52 | -1.62 | -1.96 | -2.56
4 | CN(C)c1cc2c(Nc3ccc4nc(Cc5ccccc5)[nH]c4c3)ncnc2cn1 | -0.16 | 1.32 | 0.33 | 0.93 | 4.14 | 4.53 | 1.93 | 2.96 | 2.15 | 4.96 | 4.68 | 3.66 | 2.62 | 1.27 | 2.33 | -1.06 | 2.6 | 3.25 | 3.62 | 3.66
5 | COc1cc2ncn(-c3cc(OCc4ccccc4C(F)(F)F)c(C(N)=O)s3)c2cc1OC | -5.9 | -3.27 | -0.23 | -0.14 | 1.71 | 1.02 | 2.52 | 5.14 | 1.44 | 3.22 | 0.58 | -1.97 | -1.35 | -3.16 | -2.48 | 0.23 | 0.89 | 5.48 | 5.95 | -1.78
6 | O=C1NC(=O)C(c2ccc(Cl)cc2)=C1Nc1ccc(Cl)c(C(=O)O)c1 | -0.29 | -0.46 | 0.31 | -0.42 | -1.75 | -1.95 | -2.17 | -1.54 | -1.54 | -1.25 | 0.12 | -1.8 | -1.57 | -0.02 | -0.11 | -1.13 | -0.89 | -3.26 | -3.28 | 0.52
7 | O=C1NC(=O)C(N2CCc3ccccc32)=C1c1ccc(Cl)cc1 | 0.19 | 0.98 | 0.69 | 1.86 | 9.94 | 7.93 | 1.73 | 4.02 | 1.81 | 1.76 | 1.64 | 1.84 | 1.95 | 0.86 | 1.6 | -0.46 | 0.52 | 0.02 | 3.59 | 5.52
8 | CCCN1CCC(Oc2cc(Nc3nc(Nc4cccc(F)c4C(N)=O)c4cc[nH]c4n3)c(OC)cc2Cl)CC1 | 0.81 | -1.24 | 1.36 | 2.2 | 1.01 | 3.87 | 1.03 | 1.99 | -0.03 | 1.36 | 1.74 | 9.14 | 9.18 | 0.7 | 11.2 | 0.29 | 1.21 | 2.42 | 1.59 | 2.93
9 | COC(=O)Nc1nc2cc(Oc3cccc(NC(=O)Nc4cc(C(F)(F)F)ccc4F)c3)ccc2[nH]1 | 0.87 | 0.69 | -0.19 | 2.03 | 0.09 | 1.11 | -0.69 | 1.7 | -0.07 | 1.88 | 1.08 | 2.29 | 4.75 | 0.42 | 0.96 | 0.04 | 2.71 | 0.61 | -1.2 | 1.08
10 | CC(C)=Cc1cccc2c1/C(=N/Nc1ccc(S(N)(=O)=O)cc1)C(=O)N2 | 1.91 | 3.43 | -0.74 | 0.5 | 7.7 | 11.4 | 2.65 | 15.9 | 1.06 | 5.23 | 10.4 | 0.47 | 3.74 | 0.96 | 1.29 | 0.26 | 1.55 | 0.51 | 2.14 | 1.44
11 | [O-][S+]1CCN(Cc2ccc(-c3ccc4ncnc(Nc5ccc(OCc6ccccc6)c(F)c5)c4c3)o2)CC1 | 0.13 | -0.47 | -0.5 | 0.8 | 1.59 | 1.41 | -0.07 | 2.42 | 0.52 | 0.86 | 2.01 | 0.99 | 0.53 | 0.47 | 1.52 | -0.89 | -0.42 | 0.68 | 0.14 | -0.39
12 | CS(=O)(=O)CCNCc1ccc(-c2ccc3ncnc(Nc4ccc(OCc5ccccc5)c(Cl)c4)c3c2)o1 | -0.63 | -1.47 | 0.86 | 0.8 | -7.35 | -6.84 | 0.04 | 1.73 | 0.22 | 2.03 | -0.51 | -0.81 | 1.12 | 0.09 | -0.42 | -1.09 | -2.64 | 1.32 | -1.74 | 1.29
13 | COc1ccc2cc(-c3c(-c4ccncc4)nc(-c4ccc([S+](C)[O-])cc4)n3C)ccc2c1 (stereo not given) | 0.19 | 1.36 | 0.92 | 1.62 | 3.04 | 1.94 | 1.31 | 4.13 | 2.56 | 2.88 | 0.4 | 1.97 | 9.5 | 0.25 | 0.94 | 0.88 | 7.1 | 2.61 | -1.46 | 1.09

Source: ChEMBL document CHEMBL1961873, “Compounds: GSK PKIS; Assays: Nanosyn kinase panel” (2012)
